# Results filed as inconclusive are left out. A call without a number means that no potency is given here. Activity calls are given as the source filed them. Calls follow the shape of the dose curve; as a rule, active = well fitted activation curve with a large enough effect; inconclusive = small, poorly fitted or top-dose-only effect; inactive = flat fitted curve, though single readings scatter.
# Molecular target: Cellular tumor antigen p53 (Homo sapiens) (UniProt P04637)
# Test: Primary qHTS for small molecule compounds that upregulate eGFP-tagged delta133p53alpha (in C-terminal) cells. (AID 2060324)
# Conditions: NCI-H358 delta133p53alpha-eGFP (C-terminal tag), GFP fluorescence imaging, 24 h; series mostly up to 57.5 µM
# Text: Assay Development and Screening Technology
# National Center for Advancing Translational Sciences (NCATS),
# National Institute of Health (NIH), Rockville, Maryland
# Cellular senescence (CS) is one of the hallmarks of aging and age-related diseases. Senescent cells are characterized by an irreversible growth arrest, an increase in senescence-associated beta-galactosidase (SA-beta-gal) activity and p16INK4a expression, an activation of the DNA damage response pathways, and the emergence of a senescence-associated secretory phenotype (SASP).
# Delta133p53alpha, a human/primate-specific p53 protein isoform, delays or inhibits the induction of CS and SASP in various types of human cells, including progeria-derived fibroblasts, primary normal astrocytes, and CD8+ T lymphocytes. Induction of delta133p53alpha with small molecule compounds may provide therapeutic opportunities for inhibition of senescence/SASP-associated pathologies in progeria syndromes, astrocyte-mediated neuroprotection in neurodegenerative diseases, and possibly prevention and treatment of a wider range of senescence- and aging-associated diseases.
# Here we report the development and validation of a cell-based quantitative high throughput screening (qHTS) assay in 1,536-well format. This qHTS assay uses the NCI-H358 cell line with doxycycline-inducible expression of enhanced green fluorescent protein (eGFP)-tagged delta133p53alpha, which allows efficient and highly quantitative measurement of the protein levels.
# PROTOCOL TABLE (as described by Inglese J, Shamu CE and Guy RK. 2007)
# SEQUENCE No. (e.g., 1, 2, 3, etc.); […] (e.g., Cells, Incubation, Reagent, etc.); VALUE; DESCRIPTION.
# 1; Cells; 4uL; 800 doxycycline treated cells / well in doxycycline-free media, 1536-well black, clear-bottom low base Aurora microplates.
# 2; Compounds; 23 nL; Kalypsis pin tool (Wako) equipped with 1536-well pin heads, 5-azacytidine positive control.
# 3; Incubation; 24 hr; 37C, 5% CO2; 95% relative humidity.
# 4; Aspiration; 1x; BioTek EL406 washer dispenser (Agilent).
# 5; Fixing; 3.5% paraformaldehyde, BioTek EL406 washer dispenser (Agilent).
# 6; Washing; 1x PBS; BioTek EL406 washer dispenser (Agilent).
# 7; Nuclei staining; 1:1000 dilution of Hoechst 33342 (Thermofisher), BioTek EL406 washer dispenser (Agilent).
# 8; Incubation; 20 min; in the dark at room temperature.
# 9; Washing; 2x, 1x PBS (ThermoFisher), BioTek EL406 washer dispenser (Agilent).
# 10; Reagent; 10 uL; 1x PBS per well, sealed with clear adhesive tape.
# 11; Detection; Fluorescence, Acumen eX3 laser scanning cytometer (STP Labtech), GFP filters […].
# NOTES (numbers refer to sequence numbers above).
# 1. NCI-H358 cells expressing eGFP-tagged delta133p53alpha were grown in T75 culture flasks and treated with doxycycline for 24h, at 10 ng/ml for eGFP-D133p53a cells (N-terminal cell) and 100 ng/ml for D133p53a-eGFP cells (C-terminal cells). Cells were trypsinized, counted using a Counted 3 Automated Cell Counter (Thermo Fisher), and diluted to a concentration of 200,000 cells/ml. A Multidrop Combi Reagent Dispenser (ThermoFisher) was used to dispense 800 cells/well in […] of doxycycline-free media, into 1536-well black/clear bottom low base plates (AuroraMicroplates).
# 2. After plating cells, 23 nl of compound library, DMSO vehicle control or positive control (5-azacytidine) were transferred by Pin Tool (Wako). The plate map layout was the same for each plate: (column 1) non-doxycycline treated cells + DMSO vehicle control; (column 2) doxycycline treated cells + DMSO vehicle control baseline; (column 3) doxycycline treated cells + positive control 57.5 uM final concentration 5-azacytidine; (column 4) doxycycline treated cells + serial dilution of 5-azacytidine, 16-point 1:2 titration spanning 1.8 nM to […] final concentration; (columns 5-48) doxycycline treated cells + titration of library compounds.
# 3. Cells were incubated at 37 °C, 5 % CO2, 95% RH with breathable metal lid for 24h.
# 4-10. […] […]
# Potency is read from the fitted curve at half-maximal effect.
# Chain of Cellular tumor antigen p53 (Homo sapiens) (P04637 whole entry, looked up): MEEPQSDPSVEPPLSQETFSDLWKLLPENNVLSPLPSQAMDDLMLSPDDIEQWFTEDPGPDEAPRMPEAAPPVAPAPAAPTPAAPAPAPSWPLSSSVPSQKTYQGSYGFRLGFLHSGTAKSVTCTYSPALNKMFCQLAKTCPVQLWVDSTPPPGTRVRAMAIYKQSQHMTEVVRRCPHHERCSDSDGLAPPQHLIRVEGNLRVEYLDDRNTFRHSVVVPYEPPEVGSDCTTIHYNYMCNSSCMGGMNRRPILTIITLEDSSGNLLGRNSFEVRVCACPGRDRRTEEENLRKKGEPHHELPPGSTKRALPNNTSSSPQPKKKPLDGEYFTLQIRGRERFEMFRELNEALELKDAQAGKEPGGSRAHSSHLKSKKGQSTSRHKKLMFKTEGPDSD
row,SMILES,Potency
1,O=C(O)CCc1ccc(NCc2cccc(Oc3ccccc3)c2)cc1,inactive
2,COCc1nc2c([nH]1)c(=O)n(C)c(=O)n2CC(C)C,inactive
3,NCCS(=O)(=O)O,inactive
4,Cc1cccc(C)c1NC(=O)C(C)N (stereo not given),inactive
5,C[N+](C)(C)CCCCCC[N+](C)(C)C,inactive
6,O=C(OCCN1CCOCC1)C1(c2ccccc2)CCCCC1,inactive
7,CCCCCC(O)CCCC(=O)O (stereo not given),inactive
8,CCCCN(CC)c1nc(C)nc2c1c(C)cn2-c1c(C)cc(C)cc1C,inactive
9,NCC(O)C1CCCCCCC1 (stereo not given),inactive
10,NC1C=CC=C(C(=O)O)C1 (stereo not given),inactive
11,COC(=O)C(C)(N)Cc1ccc(O)cc1 (stereo not given),inactive
12,CC(C)NNC(=O)c1ccncc1,inactive
13,CCN(CC)CCNC(=O)c1cc(Cl)c(N)cc1OC,inactive
14,CC(C)(C)c1onc(OCP(=O)(O)O)c1CC(N)C(=O)O (stereo not given),inactive
15,CCN1C(=O)C=CC1=O,inactive
16,O=c1ccn([C@@H]2O[C@H](COP(=O)(O)OP(=O)(O)O)[C@@H](O)[C@H]2O)c(=O)[nH]1,inactive
17,Cc1cccc(/C=C/c2ccccc2)n1,inactive
18,NC(=O)CNCCC(c1ccccc1)c1ccccc1,inactive
19,CC(C)COC(=O)OCN1C(=O)CN(CCN2CC(=O)N(COC(=O)OCC(C)C)C(=O)C2)CC1=O,inactive
20,OCCN1CCN(CCCN2c3ccccc3Sc3ccc(Cl)cc32)CC1,inactive

row,SMILES,Potency
1,CCCNC(=O)NS(=O)(=O)c1ccc(Cl)cc1,inactive
2,N#Cc1cc([N+](=O)[O-])c2sc(C(N)=O)[n+]([O-])c2c1,inactive
3,CCNc1nc2c(ncn2[C@H]2C[C@H](O)[C@@H](CO)O2)c(=O)[nH]1,inactive
4,C[N+]1(C)CCC(OC(=O)C(c2ccccc2)c2ccccc2)CC1,inactive
5,O=C(O)[C@H]1NCCC[C@H]1C(=O)O,inactive
6,CCCOC(=O)c1c(-c2ccccc2)nc(CC)c(C(=O)SCC)c1CCC,inactive
7,C[C@@H](CN1CCC(Cc2ccccc2)CC1)[C@@H](O)c1ccc(O)cc1,inactive
8,NC(N)=Nc1nc(CSCC/C(N)=N/S(N)(=O)=O)cs1,inactive
9,CC(C)(C)c1ccc(S(=O)(=O)/C=C/C#N)cc1,26.9 µM (active)
10,N[C@@H](Cc1ccc(F)cc1)C(=O)O,inactive
11,COC(=O)c1c(C)[nH]c(C)c1C(=O)c1ccccc1Cc1ccccc1,inactive
12,Cc1[nH]c(=O)c(C#N)cc1-c1ccc2nccn2c1,30.1 µM (active)
13,CCN1CCCC1CNC(=O)c1cc(S(=O)(=O)CC)c(N)cc1OC (stereo not given),inactive
14,CC(N)=NCCCC[C@@H](N)C(=O)O,inactive
15,CCCOc1ccccc1-c1nc2n[nH]nc2c(=O)[nH]1,inactive
16,CCCCCCCCCC(=O)NC(CN1CCOCC1)[C@H](O)c1ccccc1 (stereo not given in full),inactive
17,CCCC(=O)NCCc1c2n(c3ccc(OC)cc13)CCCc1ccccc1-2,inactive
18,OCC1NCC(O)C(O)C1O (stereo not given),inactive
19,N=C(N)SCCN,inactive
20,c1cc(CN2CCCCC2)cc(OCCCNc2nc3ccccc3s2)c1,inactive
